Measurements as given in ChEMBL document CHEMBL4513216, “Probing the Open Global Health Chemical Diversity Library for Multistage-Active Starting Points for Next-Generation Antimalarials” (ACS Infect Dis, 2020).
About 8,600 (12%) of roughly 69,000 compounds showed an effect of 50% or more. For the sample, strong results were picked, then their nearest neighbours and some compounds at random.

These molecules were tested on Plasmodium berghei (assay: Screen against P. berghei liver stage (PbLuc), transformed with Luciferase, at 10uM). Settings: tested at 10 uM.
Type: functional, HepG2

| SMILES | INHIBITION |
| --- | --- |
| CCOC(=O)c1cnn(-c2cc(Oc3cc(C)ccc3C)ncn2)c1N | 18.6% |
| CS(=O)(=O)N1CCCC(c2cccc(-c3ccccc3F)n2)C1 (centres undefined) | 12.675% |
| CC(C)NC(=O)Cn1cc(OCc2ccc(F)cc2)c(=O)cc1CO | 27.5% |
| CCN1CC(C(=O)N2CCc3cc(C(N)=O)n(C)c3C2)CC1=O (centres undefined) | 32.2% |
| CC1(c2ncc(CN3CCN(c4ncccn4)CC3)cn2)CCCCO1 (centres undefined) | 23.15% |
| Cc1c(CNCc2nn(-c3ccccc3)c3c2CCC3)cc(C#N)n1C | 63.6% |
| O=C1COc2ccc(C(=O)NS(=O)(=O)c3ccccc3F)cc2N1 | 14.1% |
| CC(C)(C)c1ncc(C(=O)NC(C(N)=O)c2ccccc2)s1 (centres undefined) | 3.15% |
| COc1ccc(F)cc1C(=O)N1CCn2c(nnc2C(F)(F)F)C1 | 6.33% |
| COCCNC(=O)CCNc1cc(C)nc(-c2ccncc2)n1 | 24% |
| Cc1cc(-c2cnc(N3CCNC(=O)C3)nc2-c2ccc(C)o2)on1 | 35.8% |
| CCCS(=O)(=O)N1C[C@@H]2COC[C@]2(CN2CCOCC2)C1 | 6.83% |
| Cc1nc(N2CCOCC2)nc2c1CCN(C(=O)C1(C#N)CC1)CC2 | 30.3% |
| CCc1noc(C(C)N2CCN(C(=O)CN3CCOCC3)CC2)n1 (centres undefined) | -25.8% |
| CNc1snc(C)c1C(=O)N1CCCC(n2ccnc2)C1 (centres undefined) | 33.8% |
| COc1ccc2c(c1)OC1(CCN(Cc3cccc(C)c3)CC1)CC2=O | 37.2% |
| COCc1cncc2c1CCN(C(=O)c1ccc(C#N)cc1)C2 | 5.89% |
| Cc1occc1C(=O)N1CCn2c(Cn3cncn3)cnc2C1C (centres undefined) | 6.55% |
| COc1ccc(NC(=O)N(CC2CCOC2)C2CC2)cn1 (centres undefined) | 12.85% |
| CNC(=O)C1CNCCN1C(=O)c1ccc(C(F)(F)F)nc1C (centres undefined) | -15.3% |
| CSc1nnc(CNC(=O)Nc2ccccc2F)n1C | 31.7% |
| c1cc2nccc(CC3CCCN(Cc4ncc[nH]4)CC3)c2cn1 (centres undefined) | 32.4% |
| Cc1nsc(N2CCCN(C(=O)NCc3cc(C)on3)CC2)n1 | 45% |
| O=C(C[C@@H]1COC[C@H]2CN(C(=O)c3cccnc3)C[C@@H]12)N1CCCC1 | -19.5% |
| CC(C)[C@H]1CN(c2cnccn2)C[C@@H]1NC(=O)C1(C#N)CCOCC1 | 49.5% |
| CS(=O)(=O)NCCC(=O)Nc1ccccc1N1CCc2ccccc21 | 40.5% |

| SMILES | INHIBITION |
| --- | --- |
| CN1CCCCC1CC(=O)Nc1ccc2ncn(C)c2c1 (centres undefined) | 9.41% |
| Cc1ccc(O[C@@H]2C[C@H]3CN(C(=O)c4cnccn4)CCN3C2)cc1 | -28.8% |
| Cc1cc(CN2C[C@@H](C)[C@@]3(CCN(C)C3=O)C2)oc1C | 65.9% |
| O=C(C1CCCC1)N1CCCC(c2cccc(-n3ccnc3)n2)C1 (centres undefined) | 63.4% |
| COc1cccc2cc(CNC(=O)N3CCC(N4CCCC4)C3)oc12 (centres undefined) | 54.4% |
| COCC(=O)N1C[C@H](N(C)Cc2cncnc2)[C@H]2OCCC[C@H]21 | 64.7% |
| O=C(Cc1ccccc1)N1CCC2(CCN2Cc2ccc(F)cc2)C1 (centres undefined) | 1.34% |
| CCN1CCN(C2CCN(Cc3nc(-c4ccoc4)no3)CC2)C1=O | 26.3% |
| Cc1cc(C)c(CNC(=O)N2CCN(c3cnccn3)CC2)c(=O)[nH]1 | 51.2% |
| Fc1ccc(CNCc2nnc3n2CC(C(F)(F)F)CC3)cc1 (centres undefined) | 63% |
| Cc1nccn1CCC1CCNCC1 | 39.6% |
| Cn1ccc(-c2cc(C(=O)N3CCC(O)CC3)c3ccccn23)n1 | 42.1% |
| CC(C)N(C)Cc1cc(=O)n2c(n1)CN(C(=O)c1ccc[nH]1)CCC2 | 26.7% |
| c1cc(CN2CC[C@@H]3CN(c4cnccn4)C[C@@H]3C2)ccn1 | 27.6% |
| N#Cc1ccc(F)c(CNc2ccc(F)cc2OCCO)c1 | 10.9% |
| COc1ccc([C@@H](C)n2ccnc2-c2cc3n(n2)CCCNC3)cc1 | 15% |
| Cc1nc(CN2C(=O)CCC23CCN(c2ncccn2)CC3)cs1 | -38.1% |
| Cc1cc(NCC2(O)CCOCC2)c2ccccc2n1 | 26% |
| CCn1c(=O)n(CC)c2cc(S(N)(=O)=O)ccc21 | 29.1% |
| Cc1ccc(N2CCO[C@H]3CN(C(=O)c4cccc(C)n4)C[C@H]32)nn1 | 53% |
| CC(C)C(=O)N1CCCC(c2ncncc2-c2ccncc2)C1 (centres undefined) | 48.3% |
| CCS(=O)(=O)Cc1nc(-c2cnn3c(C)cc(C)nc23)no1 | 70.5% |
| CC(C)NC(=O)c1cc2c(s1)CCN2C(=O)CN(C)C | 8.67% |
| COc1ccc(C2CCCCCN2S(C)(=O)=O)cc1 (centres undefined) | 27.4% |
| CCN(CC)C1CCN(C(=O)NCc2cccc(NC(C)=O)c2)C1 (centres undefined) | -4.15% |
| CCCC(=O)N1CCC([C@@H]2C[C@H](C(F)(F)F)n3nc(C)cc3N2)CC1 | -29.8% |

| SMILES | INHIBITION |
| --- | --- |
| COC(=O)Cn1c(=O)[nH]c2cn(-c3ccc(Br)cc3)c(=O)n21 | -38.6% |
| Cc1ccc(C)c(CC(=O)NC2CCC(N3C(=O)CCC3=O)CC2)c1 (centres undefined) | 50.1% |
| Cc1ccc(CN2CC[C@H]3C[C@@H](c4nc(C5CC5)cs4)O[C@@H]3C2)o1 | 63.5% |
| CC(C)NC(=O)c1sccc1N(C)S(=O)(=O)c1ccc(Cl)cc1 | 0% |
| COCC(c1cccc(C(F)(F)F)c1)N(C)C(=O)c1ccoc1 (centres undefined) | 40.49% |
| O=c1cc(CN2CC[C@@]3(O)CCCC[C@H]3C2)c2cccc3c2n1CCC3 | 42.1% |
| CC1=Nc2c(c(=O)[nH]n2C(C)C)C(c2ccc3c(c2)n(C)c(=O)n3C)S1 (centres undefined) | -39.6% |
| CC(Cc1cccc(F)c1)NCc1cnc(N2CCN(C)CC2)nc1 (centres undefined) | 23.2% |
| Cn1cc(-c2cnc(N3CCCC3)nc2)cc1C(=O)O | -50.8% |
| O=C1CC2(CCN(S(=O)(=O)c3cccs3)C2)CN1c1cccc(F)c1 (centres undefined) | -20.8% |
| Cc1cccc(C)c1NC(=O)CC(CN1CCN(C)CC1)C(=O)O (centres undefined) | 5.21% |
| Cc1n[nH]c(C)c1CCC(=O)N1CCc2c(nc[nH]c2=O)C1 | 10.7% |
| O=C(C1=CCCC1)N1C[C@@H]2COC[C@]2(COc2cccnc2)C1 | 33% |
| CN(C1CCN(c2ccccn2)CC1)S(=O)(=O)c1ccc(F)cc1 | 8.13% |
| Cc1cccc(CNC(=O)CCc2c(C)nc3cc(O)nn3c2C)n1 | 33.3% |
| Cc1csc(C(=O)NCCN2CCC(c3cccs3)CC2)c1 | 68.2% |
| CCc1ccc(C(=O)N2CCC(c3nncn3CC)CC2)cc1 | -3.16% |
| Cc1[nH]ncc1C(=O)N1CCCN(Cc2nccn2C(C)C)CC1 | 53.65% |
| CCc1nnc(S(=O)(=O)Cc2cc(Cl)c3c(c2)OCO3)n1C | 24.8% |
| CS(=O)(=O)N1C[C@@H]2COC[C@]2(COCC(=O)N2CCCC2)C1 | 28.5% |
| COCCNC(=O)NC(C)COc1ccc(F)cc1F (centres undefined) | -2.48% |
| CS(=O)(=O)N1CCC(c2nc3ccc(-c4cccc(F)c4)cn3n2)CC1 | 58.3% |
| CSc1ccc(NC(=O)NCC2CCCO2)cc1F (centres undefined) | -81.9% |
| Cc1noc(CNc2ccccc2N2CCCCC2)n1 | 4.1% |
| O=C1CN(c2ccc(CNC(=O)Nc3nccs3)cc2)CCN1 | 13.8% |
| CO[C@@H]1CC[C@H]2[C@H]1OCCN2C(=O)c1ccc(C)nc1 | 67% |

| SMILES | INHIBITION |
| --- | --- |
| CNc1nc(C2CCN(C(=O)CC3CCCC3)C2)nc2c1CN(C)CC2 (centres undefined) | 67.7% |
| COC(=O)Nc1ccc(CNc2cncc(-n3cccn3)n2)cc1 | 3.73% |
| COc1ccc(CN2CCC(c3nnc(-c4scnc4C)o3)CC2)cc1 | 54.5% |
| CO[C@@H]1CCN(Cc2cnn(C)c2)[C@@H]2CN(Cc3ccco3)C[C@@H]21 | 7.11% |
| Cc1cccc(C2CCN(S(=O)(=O)c3cn(C)cn3)CC2)n1 | -41.8% |
| NC(=O)C1CN(Cc2c(O)ccc3oc4c(c23)CCCC4)CCO1 (centres undefined) | -66.7% |
| Cc1ncc(C(=O)NC2CCN(CCOc3ccc(Br)cc3)CC2)s1 | 88.6% |
| Cc1cccc(-n2cc3[nH]c(=O)n(Cc4cccc(F)c4)n3c2=O)c1 | 25.2% |
| Cc1nc2ccc(C(=O)N3CCN(CCO)[C@@H]4CS(=O)(=O)C[C@@H]43)cc2o1 | 22.3% |
| O=C1CCOC[C@]2(CN(Cc3ccccc3)C[C@H]2c2ccccc2)N1 | 37.1% |
| CC(C)(C)c1ncc(C(=O)NCc2cccc(C(=O)N3CCCC3)c2)s1 | -12.9% |
| CC(C)Oc1ccc(CNC(=O)CC(F)(F)F)cc1F | -4.69% |
| Cc1ccc(-c2nc(CSCCC(=O)NC(N)=O)co2)cc1 | 89.6% |
| Cc1nc(C)n(CC2CCCN2Cc2cn3cc(Cl)ccc3n2)n1 (centres undefined) | 15.3% |
| CS(=O)(=O)NCc1ncn2c1CN(Cc1cccs1)CCC2 | -17.9% |
| COc1cccc(C(O)CN2CCN(C(=O)CCC(C)C)CC2)c1 (centres undefined) | 55.4% |
| CCc1cc(=O)[nH]c(-c2ccc(NC(CO)CC(C)C)nc2)n1 (centres undefined) | -27.4% |
| O=C(CCOCc1ccccc1)NS(=O)(=O)N1CCOc2ccccc21 | -13.6% |
| Cc1ccc2c(c1)c(CNC(=O)C1CC(=O)N(CCN(C)C)C1)nn2C (centres undefined) | 82.4% |
| N#Cc1cccc(CN2CCN(Cc3cscn3)CC2)c1 | 66.4% |
| Cc1nc(CNC(=O)N2CCCC(c3ncc[nH]3)C2)sc1C (centres undefined) | 23.5% |
| CCn1cc(NC(=O)CN2CCC(Oc3ccc(F)cc3)CC2)c(C)n1 | 58% |
| Cc1nccnc1C1CCN(C2CCCC2O)CC1 (centres undefined) | -59.6% |
| O=C1CCC2(CCOC2)CN1Cc1nncn1CCc1ccccc1 (centres undefined) | 10.1% |
| CN(CC(=O)NS(=O)(=O)c1ccsc1)Cc1ccccc1 | 9.76% |
| O=C(CCNc1ccccc1)NC1CCN(C(=O)C2CCCCC2)CC1 | 27.6% |
